Tau fibril ThT – blocks human tau fibril formation measured by thioflavin T. P10636. recombinant tau K18 P301L, heparin-induced fibrillization, ThT fluorescence. Potency, µM (titrated, usually from 57.4 µM), inactives show at the top dose activity, negative = inhibition, usual class: inhibitors. 2.1% of 270,000 active. AID 1460; also: potency is read from the fitted curve at half-maximal effect; nearly all actives have a fitted effect of over 55% in size
Target sequence (P10636 561-689 P618L limits assumed): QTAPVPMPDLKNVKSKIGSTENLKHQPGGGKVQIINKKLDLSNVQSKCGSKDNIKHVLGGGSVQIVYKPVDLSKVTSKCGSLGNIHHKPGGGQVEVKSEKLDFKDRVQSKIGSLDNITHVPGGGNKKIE
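Heparin-induced fibrillization of the P301L-mutant K18 repeat-domain fragment of human tau was followed by ThT binding in quantitative high-throughput format.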
FBPA coupling cs – inhibits coupling enzyme system, counter-screen for aldolase hits. activity change, negative = inhibition, % at 58.2 µM, hits read low. AID 2472. 0.67% of 290,000 active. coupling enzyme system counterscreen, AmpLite Red fluorescence; in the data active = activity change below about -30%
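Final compound at 57.5 uM, incubated 10 min at RT with coupling enzyme reagent (glyceraldehyde-3-phosphate), then 20 min with substrate and AmpLite Red detection. Fluorescence read at 525/598 nm; tests interference with the coupling assay, not aldolase inhibition.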
G9a block – inhibitors of human histone lysine methyltransferase G9a; Q96KQ7; G9a H3K9 monomethylation, AlphaScreen, 2 h; Potency, µM (highest dose often 102 µM), for inactives: top-dose activity, negative = inhibition, actives largely listed as inhibitors; 8.8% of 350,000 active; AID 504332; also: potency is read from the fitted curve at half-maximal effect; nearly all actives have a fitted effect of over 75% in size
Target sequence (Q96KQ7 913-1193 limits assumed): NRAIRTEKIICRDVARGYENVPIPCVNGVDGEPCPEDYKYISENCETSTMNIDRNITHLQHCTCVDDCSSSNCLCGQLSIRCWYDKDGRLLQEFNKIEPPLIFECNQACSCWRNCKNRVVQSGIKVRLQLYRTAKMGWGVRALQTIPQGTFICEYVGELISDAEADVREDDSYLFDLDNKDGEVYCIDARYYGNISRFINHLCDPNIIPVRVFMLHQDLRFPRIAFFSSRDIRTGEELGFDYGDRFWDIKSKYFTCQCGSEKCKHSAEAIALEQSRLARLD
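Chemiluminescent proximity detection of H3K9 monomethylation, read after 10 min bead incubation in the dark. Reaction: 20 nM G9a, 500 nM biotin-H3K9 peptide, 20 uM SAM cofactor, 2 h, room temperature, following 15 min enzyme-compound preincubation.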
Sfp PPTase inh – Sfp phosphopantetheinyl transferase inhibition; Potency, µM, without a hit: largest response in the series, negative = inhibition, hits mostly inhibitors; Biochemical Sfp PPTase activity, qHTS; 3.5% of 310,000 active;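 also: the enzyme is Sfp with the accession as filed and its product quenches rhodamine fluorescence; potency is read from the fitted curve at half-maximal effect; 0% = enzyme reaction without inhibitor and -100% = no enzyme wells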
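Fluorescence-quenching assay: 15 nM Sfp-PPTase preincubated 15 min at room temperature with compound, then 5 uM rhodamine-CoA and 12.5 uM BHQ-2-labelled YbbR peptide added. Fluorescence (ex 525/em 598 nm) read at start and after 30 min; difference gives rate.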
Tau FP inhib – inhibitors of human tau fibril formation. P10636. K18 P301L tau heparin fibrillization, Alexa594 FP, 6 h. Potency, µM (doses to about 57.7 µM), for the others: top-dose activity, negative = inhibition, most hits filed as inhibitors. 0.39% of 280,000 active; also: potency is read from the fitted curve at half-maximal effect; nearly all actives have a fitted effect of over 55% in size
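Steps: dispense K18 P301L tau (15 uM plus 0.24 uM Alexa 594 tracer, final) in pH 7 sodium acetate; add compound; add heparin (20 uM final); incubate 6 hr, 37 C; add ThT (30 uM final); after 1 hr ambient, read FP.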
Tau fluor counter – counter-screen for tau fibril formation inhibitors; Potency, µM (series often up to 57.7 µM), for the others: top-dose activity change, negative = decrease; tau K18 P301L Alexa594 fluorescence, heparin fibrillization; 0.93% of 280,000 active; AID 1463; also: potency is read from the fitted curve at half-maximal effect; nearly all actives have a fitted effect of over 55% in size
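Human tau K18 P301L (15 uM unlabeled, 0.24 uM Alexa 594-labeled) in 100 mM sodium acetate pH 7 with 20 uM heparin, 6 hr at 37 C. ThT 30 uM added, 1 hr ambient; Alexa 594 FP and total fluorescence read at 555/632 nm.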
* = called active by the depositor; ! = repeats disagree; [ ] = remark or other dose. Most compounds without a hit are left out; they make up all but 11% or so of the library. Unless noted, calls follow the shape of the dose curve; as a rule, active = well fitted curve in the direction sought with a large enough effect; inconclusive = small, poorly fitted or top-dose-only effect, or another doubt; inactive = no such curve, though single readings can be large; an effect the other way counts as inactive or inconclusive. Unless noted, % is scaled to controls: 0 for no effect and ±100 for the full control effect.

`CCN1CCOC(=O)C1CC(=O)Nc1ccc(C)c(Cl)c1` (centres undefined) gave Tau fibril ThT inconclusive, G9a block 2µM*, Tau FP inhib 1% and Tau fluor counter -6%.
Screening CCCCn1c(N)c(-c2nc3ccccc3s2)c2c([N+](=O)[O-])nn(C)c(=O)c21 returned Tau fibril ThT 14µM*, FBPA coupling cs 0, G9a block 19%[12.7 µM], Sfp PPTase inh inconclusive, Tau FP inhib 8% and Tau fluor counter inconclusive.
`COc1cc(OC)cc(C(=O)OCC(=O)NC2CCCCCC2)c1` gave G9a block 18%[59 µM].
`S=C(NNC(=S)Nc1ccccc1)Nc1ccccc1` gave FBPA coupling cs 3, G9a block 0.35µM* and Sfp PPTase inh 50µM*.
For COc1ccc(NC(=S)N/C(=N/CS(=O)(=O)c2ccccc2)c2ccccc2)cc1 the results were Tau fibril ThT inconclusive, FBPA coupling cs -4, G9a block inconclusive, Sfp PPTase inh -5%, Tau FP inhib 1% and Tau fluor counter -6%.
`COc1ccc(NC(=O)NC(C)c2ccccc2)cc1` (centres undefined) gave G9a block 16% and Sfp PPTase inh 21%.
Screening CCOc1ccc(CCNC(=O)c2cnc3c(-c4ccc(F)cc4)c(C)nn3c2C)cc1 returned Tau fibril ThT -14%, G9a block 17%[59 µM], Tau FP inhib -5% and Tau fluor counter -2%.
`C/C(CCN1CCCCc2nc(C)c(C)cc21)=N\O[C@H](C)c1cn([C@H](CO)Cc2ccccc2)nn1` gave Tau fibril ThT -17%, FBPA coupling cs -4, G9a block 56µM*, Sfp PPTase inh -9%, Tau FP inhib -8% and Tau fluor counter -18%.
`CCOc1cc(C)ccc1OCc1nnc(SCC(=O)c2cccc([N+](=O)[O-])c2)n1CC` gave Tau fibril ThT -19%, FBPA coupling cs 8, G9a block -5%, Sfp PPTase inh 20%, Tau FP inhib 4% and Tau fluor counter -9%.
`CCN1CCN(C(=O)CSc2nc(N)cc(N)n2)CC1` gave Tau fibril ThT -5%, FBPA coupling cs 4, G9a block 45µM*, Sfp PPTase inh -2%, Tau FP inhib 2% and Tau fluor counter 6%.
Screening COC(=O)c1c(=O)n(O)c2ccc(OC)cc2[n+]1[O-] returned Tau fibril ThT -9%, FBPA coupling cs -8, G9a block 32µM*, Sfp PPTase inh inconclusive, Tau FP inhib -6% and Tau fluor counter -5%.
`CCCCN(C)C(=O)C1CCN(Cc2cccc(OCc3ccccc3)c2)CC1` gave FBPA coupling cs 8, G9a block 13µM* and Sfp PPTase inh -21%.
`COc1ccc(C(NC(=O)c2ccco2)c2ccc(OC)c(OC)c2)cc1OC` gave Tau fibril ThT 0%, FBPA coupling cs 9, G9a block 4%, Sfp PPTase inh 4%, Tau FP inhib 4% and Tau fluor counter 6%.
COc1ccccc1C1C=C(c2ccc(C)cc2)Nc2nnnn21 (centres undefined) was read as Tau fibril ThT -1%, FBPA coupling cs 0, G9a block inconclusive, Sfp PPTase inh -11%, Tau FP inhib 7% and Tau fluor counter -6%.
For Cc1ccc(S(=O)(=O)c2ccc(Cl)cc2)cc1S(=O)(=O)NC(C)C(=O)O (centres undefined) the results were Tau fibril ThT 9%, FBPA coupling cs 5, G9a block 13%[59 µM], Sfp PPTase inh 3%, Tau FP inhib 1% and Tau fluor counter 9%.
`O=C(CN1CCN(S(=O)(=O)c2ccc(Cl)cc2)CC1)Nc1ccc2c(c1)OCCO2` gave Tau fibril ThT -5%, FBPA coupling cs -1, G9a block 50µM*, Sfp PPTase inh 16%, Tau FP inhib 6% and Tau fluor counter -13%.
CN(C)c1cccc(C(=O)OCC(=O)N(C)c2ccccc2)c1 was read as FBPA coupling cs 0, G9a block -15% and Sfp PPTase inh -9%.
For COc1ccc(N2CCN(C(=O)CSc3ccc(C)cc3)CC2)cc1 the results were Tau fibril ThT inconclusive, FBPA coupling cs 2, G9a block inconclusive, Sfp PPTase inh 7%, Tau FP inhib 8% and Tau fluor counter -13%.
`Cc1nnc(C)n1/N=C/c1cc(Br)cc(Br)c1O` gave Tau fibril ThT 11µM*, FBPA coupling cs -6, G9a block 1.6µM*, Sfp PPTase inh -10%, Tau FP inhib -12% and Tau fluor counter -11%.
For COc1ccc(-c2[nH]c(-c3ccc(F)cc3)nc2SCC(=O)NCc2ccco2)cc1OC the results were Tau fibril ThT inconclusive, FBPA coupling cs 2, G9a block 89µM*, Sfp PPTase inh -11%, Tau FP inhib inconclusive and Tau fluor counter inconclusive.
`Cc1ccc(N2CC(NC(=O)c3ccc(S(=O)(=O)N(C)C)cc3)CC2=O)cc1C` (centres undefined) gave Tau fibril ThT -7%, G9a block -4%[59 µM], Tau FP inhib -4% and Tau fluor counter -6%.
Screening COC(=O)Cn1cc(/C=N/NC(=O)c2ccc(C#N)cc2F)c2ccccc21 returned Tau fibril ThT -13%, FBPA coupling cs 2, Sfp PPTase inh 9%, Tau FP inhib 4% and Tau fluor counter -10%.
`O=c1oc2cc([N+](=O)[O-])ccc2nc1/C=C(O)/C=C/c1ccccc1` gave FBPA coupling cs 4, G9a block 35µM*, Sfp PPTase inh 50µM*, Tau FP inhib inconclusive and Tau fluor counter inconclusive.
`COC(=O)C(Cc1ccc(O)cc1)NC(=O)CCc1nc2ccccc2s1` (centres undefined) gave FBPA coupling cs 3, G9a block 40µM* and Sfp PPTase inh -4%.
For CCCc1ccc(S(=O)(=O)N2CCC(Oc3ccc(-n4cnnn4)cc3)CC2)cc1 the results were Tau fibril ThT -12%, G9a block -19%[59 µM], Tau FP inhib -4% and Tau fluor counter inconclusive.
`COc1ccc(-n2nnc3c(SC(C(C)=O)C(=O)N(C)C)ncnc32)cc1` (centres undefined) gave Sfp PPTase inh 18µM*.
`CCC(C)NC(=O)N1c2ccccc2Sc2ccccc21` (centres undefined) gave Tau fibril ThT inconclusive, FBPA coupling cs 3, G9a block 45µM*, Sfp PPTase inh -2%, Tau FP inhib 13% and Tau fluor counter -18%.
Screening CC1=NN(c2ccccc2C(=O)O)C(=O)C1N=Nc1ccccc1 (centres undefined) returned FBPA coupling cs -1, G9a block 45µM* and Sfp PPTase inh 3%.
`O=c1[nH]c(/C=C\c2ccc(O)c(Cl)c2)nc(O)c1[N+](=O)[O-]` gave FBPA coupling cs 4, G9a block 50µM* and Sfp PPTase inh -1%.
